# Compound activity: PubChem, National Center for Advancing Translational Sciences (NCATS)
# Most compounds without a hit are left out; they make up all but 1.7% or so of the library.
# PTHR1 agonist = PTHR1 (human) receptor agonism. Q03431. HEK293 GP2 PTHR1 cells, GloSensor cAMP luminescence, 1 h. Potency, µM (top dose mostly 115 µM), inactives show top-dose activation, hits mostly activators. actives 0.075% (n = 410,000). AID 743266; note: nearly all actives have a fitted effect of over 55% in size
#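 HEK-293-derived GP2 cells expressing PTHR1 and a GloSensor cAMP reporter, 3,000/well, plated overnight, given luciferin plus IBMX (each 0.5 mM as added) for 1 h at 37 °C, then compound for 1 h at 37 °C. Luminescence was read after 15 min at room temperature.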
# GLP1R inv ag = GLP-1 receptor (human) inverse agonism; HEK293 GLP-1R CRE-luciferase, luminescence, 24 h; GLP-1R form is constitutively active; Potency, µM (doses to about 38.3 µM), for inactives: top-dose activity change, negative = inhibition, hits mostly inhibitors; actives 1.6% (n = 410,000); P43220; note: % is set by controls: 0 for no effect and ±100 for the full control effect; nearly all actives have a fitted effect of over 55% in size
# Target sequence (P43220 whole entry, looked up): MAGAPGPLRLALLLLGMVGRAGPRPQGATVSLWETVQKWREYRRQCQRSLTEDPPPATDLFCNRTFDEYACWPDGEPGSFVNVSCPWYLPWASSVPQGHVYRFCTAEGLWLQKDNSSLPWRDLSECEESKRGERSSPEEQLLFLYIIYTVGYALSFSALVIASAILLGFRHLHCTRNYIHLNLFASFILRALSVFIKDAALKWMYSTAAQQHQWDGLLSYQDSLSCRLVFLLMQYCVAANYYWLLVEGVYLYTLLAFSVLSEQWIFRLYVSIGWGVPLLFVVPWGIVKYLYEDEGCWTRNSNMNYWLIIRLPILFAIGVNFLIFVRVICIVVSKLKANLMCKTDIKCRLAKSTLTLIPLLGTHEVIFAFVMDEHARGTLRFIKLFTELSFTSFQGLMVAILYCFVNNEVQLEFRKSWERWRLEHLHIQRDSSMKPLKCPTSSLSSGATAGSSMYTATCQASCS
#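 Stable HEK293 clone (constitutively active GLP-1R + cAMP-response luciferase); 200 cells/uL plated, 12 h pre-culture, compound 24 hr, 37 deg C/5% CO2; detection reagent 12 min RT; luminescence.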
# GLP1R cytotox = cytotoxicity in counter-screen for GLP-1R inverse agonists; HEK293 cAMP-luciferase reporter cells, luminescence, 24 h; Potency, µM (titrated, usually from 38.3 µM), for inactives: top-dose activity change, negative = inhibition, actives largely listed as inhibitors; actives 0.13% (n = 410,000);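 note: loss of luciferase light is scored as toxicity; % is set by controls: 0 for no effect and ±100 for the full control effect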
#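 Step one: seed cells (200 cells/uL, DMEM with 10% Nu serum, 1% pen-strep). Step two: 12-hour incubation at 37 deg C. Step three: pin 23 nL compound, incubate 24 hr. Step four: add luciferase reagent, read luminescence 12 min later.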
# GLP-1R agonist = activates the human GLP-1 receptor | HEK293 GLP-1R CRE-luciferase, luminescence, 4-6 h; cells express a hypersensitive GLP-1R form | P43220 | actives 0.007% (n = 380,000) | Potency, µM (series often up to 45.6 µM), for the others: top-dose activation, hits mostly activators; note: % of control where 0% means no effect
# * hit, by the source's call; i = inactive; ? = inconclusive; · = no result shown; ! = not active in a repeat; [ ] = dose if it differs, or a comment. Calls come from the whole dose curve; as a rule, active = well fitted curve in the direction sought with a large enough effect; inconclusive = small, poorly fitted or top-dose-only effect, or another doubt; inactive = no such curve, though single readings can be large; an effect the other way counts as inactive or inconclusive. Potency is the fitted concentration of half-maximal effect.
SMILES,PTHR1 agonist,GLP1R inv ag,GLP1R cytotox,GLP-1R agonist
Cc1ccc(C(=O)CC2(O)C(=O)N(CCc3ccccc3)c3ccc(Br)cc32)o1 (stereo unspecified),i,7.94µM*,-29.8%,1.9%
CC(=O)N(Cc1ccc(F)cc1)C1=C(NCc2ccccc2)C(=O)c2ccccc2C1=O,-26.4%,10µM*,?,-12.4%
Cc1ccc(NC(=O)c2cnn(-c3ccc(C)c(C)c3)c2C2CCN(C(=O)OC(C)(C)C)CC2)c(C)c1,13.5%,9.4%,-16.0%,·
CC1CCN(C(=S)c2cn(Cc3ccc(F)cc3)c3ccccc23)CC1,-8.8%[57.5 µM],7.08µM*,-17.4%,-0.6%
C=C(C)CNC(=S)NNC(=O)CCn1c2cc(Cl)ccc2c2ccc(Cl)cc21,-17.4%,11.2µM*,-7.6%,-12.1%
COc1ccc(C(=O)/C=C2/C(=O)Nc3ccccc32)cc1,-34.6%,?,?,-1.8%
Cc1ccc(C2CC(c3cccs3)=NN2C(=O)CSC2=NCCS2)cc1 (stereo unspecified),-21.6%,4.47µM*,-5.1%,-1.8%
COc1cc(NC(=O)NC(C)c2c(-n3cccc3)sc3c2CCCC3)cc(OC)c1OC (stereo unspecified),-6.2%,11.2µM*,0.6%,·
O=C(CN1c2ccccc2Sc2ccccc21)N/N=C/c1ccc(Cl)cc1,i,3.16µM*,-22.0%,2.5%
O=C(Nc1cc([N+](=O)[O-])ccc1Cl)C(Sc1ccccc1)c1ccccc1 (stereo unspecified),-29.3%,?,22.3%,0.4%
COc1cccc(CN(Cc2ccco2)c2cnc(S(C)(=O)=O)nc2C(=O)Nc2cccc(Cl)c2C)c1,i,0.8%,-1.8%,·
CC(C)(C)NC(=O)C(=O)NC(=O)c1c(F)cccc1Cl,i,-5.4%,7.6%,3.6%
CC(C)C(=O)Nc1ccc2nc(SCC(=O)N3CCCC3)sc2c1,i,12.9%,-4.8%,·
Fc1ccc(-n2cc(-c3ccccc3)c3c(NCCc4ccccc4)ncnc32)cc1,-20.0%,7.94µM*,3.3%,·
O=C(c1ccc2nc(N3CCCCC3)sc2c1)N1CCN(Cc2ccc3c(c2)OCO3)CC1,i,10µM*,4.7%,0.2%
CN=C(Nc1ccc(Br)cc1)SC1CC(=O)N(c2ccc(OC)cc2)C1=O (stereo unspecified),-6.5%,11.2µM*,9.0%,12.4%
O=C(CP(=O)(c1ccccc1)c1ccccc1)Nc1nc2ccc(Cl)cc2s1,-41.1%,11.2µM*,-0.9%,-0.3%
O=C(Nc1c(C(=O)Nc2ccc(F)cc2)oc2ccccc12)c1ccccc1F,i,-0.6%,1.0%,-1.2%
Cc1cccc(-c2nnn3c2nc(NCCc2ccc(S(N)(=O)=O)cc2)c2cc(Cl)ccc23)c1,-18.9%,6.0%,-1.4%,5.6%
CCN(C(=O)CSc1nc(-c2ccc(C(C)C)cc2)no1)c1cccc(C)c1,-20.4%,?,-4.1%,·
COc1ccc(-c2cc(C(F)(F)F)nc(NCCc3ccccc3)n2)cc1,i,3.16µM*,24.8%,0.1%
CCOC(=O)c1cnc(SCC(=O)c2ccc(C)cc2)nc1N,-18.5%[57.5 µM],-2.4%,17.9%,0.2%
COc1ccccc1NC(=O)CSC1=Nc2ccccc2C2=NC(Cc3ccccc3)C(=O)N12 (stereo unspecified),i,7.4%,-0.7%,·
Cc1cc(Cl)ccc1NNC(=O)CCc1ccccc1,i,4.47µM*,8.8%,-1.7%
O=C(/C=C/c1ccc(Cl)cc1Cl)Nc1cccc(S(=O)(=O)NC2=NCCCCC2)c1,-92.4%,10µM*,-14.9%,9.4%
SMILES,PTHR1 agonist,GLP1R inv ag,GLP1R cytotox,GLP-1R agonist
O=[N+]([O-])c1ccc(CSc2ccc(S(=O)(=O)N3CCCCCC3)cn2)cc1,-20.1%,11.2µM*,32.5%,20.8%
Cc1c(C(=O)c2ccc(F)cc2)c2ccccn2c1CCc1ccccn1,-27.3%,10µM*,-12.0%,4.0%
C#CCN(C(=O)c1cc(COc2cccc(C(F)(F)F)c2)on1)C1CCCCC1,-28.5%,?,6.7%,1.4%
COc1ccc(N/N=C(/N=Nc2nc(C)cc(=O)[nH]2)c2ccccc2)cc1,i,?,3.98µM*,0.3%
O=C(CSc1nc2ccccc2s1)N1c2ccccc2Sc2ccc(C(F)(F)F)cc21,i,5.01µM*,2.8%,-4.4%
Cc1ccc([C@@H]2CC=C(C(=O)O)[C@H](c3ccc(C(C)(C)C)cc3)N2S(=O)(=O)c2ccc(C)cc2)cc1,-36.1%,?,-16.9%,-4.1%
Cc1sc2ncnc(N3CCC(C(=O)Nc4cc(Cl)ccc4Cl)CC3)c2c1C,-22.8%,10µM*,-17.3%,-4.4%
O=C(Nc1cccc(C(F)(F)F)c1)N1CCN(C(=O)Nc2cccc(C(F)(F)F)c2)CC1,i,30.7%,-12.4%,-12.2%
CC(=O)c1ccc(N2CCN(C(=O)Nc3ccc(F)cc3F)CC2)cc1,-25.2%,16.3%,-2.8%,-0.6%
CCOC(=O)c1nc2ccc(C)cc2c2c1C1CC(c3c(Cl)cccc31)N2C(=O)OCc1ccccc1 (stereo unspecified),-23.2%,5.01µM*,2.6%,11.9%
Nc1ccc(Cn2ccc3c4c(N)nc(N)nc4ccc32)cc1,-12.0%,?,7.94µM*,13.3%
O=C1CCC[C@@H]2C[C@@]3(C[C@@H]4CCN1[C@H]24)Nc1cc(Cl)c(Cl)cc1NC3=NCc1ccccc1,i,10µM*,-27.8%,0.9%
O=C(O)CSc1nnc(-c2ccc(O)cc2)o1,i,11.5%,-6.8%,-2.0%
Cc1ccc(S(=O)(=O)N2CCC(N3CCN(C)CC3)CC2)cc1Cl,-3.4%,2.51µM*,28.8%,7.3%
COc1cc(-c2noc(-c3ccc(N4CCOCC4)c([N+](=O)[O-])c3)n2)cc(OC)c1OC,-33.6%,10.9%,-1.1%,·
Cc1ccc(C)c(NS(=O)(=O)c2ccc(NC(=O)CSc3ccc(Cl)cc3)cc2)c1,i,?,-10.2%,8.1%
Cc1ccccc1CC1CCN(CCCNC(=O)Nc2ccccc2)CC1,-5.9%,10µM*,-2.3%,-3.2%
CN1CCN(C(CNC(=O)Nc2ccc(Cl)cc2)c2ccc(F)cc2)CC1 (stereo unspecified),i,?,-16.1%,10.6%
O=c1[nH]c(CSc2nnc(Cc3ccccc3)o2)nc2ccccc12,i,7.6%,-1.5%,-1.0%
O=C(NCc1ccc(Cl)cc1)c1ccccc1Oc1ccccc1,-15.2%[57.5 µM],2.82µM*,23.4%,2.9%
COc1cc(N(C)C)ccc1C=c1c2ccccc2n2c1cc(-c1ccccc1)[n+]2C,-40.1%,8.91µM*,12.6µM*,-15.9%
COc1ccc(-c2[nH]c(-c3ccc(F)cc3)nc2SCC(=O)NC2CCCC2)cc1,i,7.94µM*,-20.4%,3.9%
COc1cc(CNCCO)ccc1OCCc1ccccc1,?,1µM*,3.4%,-3.4%
Nc1c(CC(=O)O)cccc1C(=O)c1ccccc1,·,·,·,-3.7%
